Measured values taken from PubChem BioAssay (NCI).
This is part of a sample that, as a whole, favours compounds with a hit. Of some 79,000 tested, about 15% had one in any assay. Unmarked numbers belong to inactive results. Calls of active or inactive are those of the source. No stated cut-off is given here; in the data, active means growth inhibition above about 70%; inactive means the rest.

Test: NCI Yeast Anticancer Drug Screen. Data for the wt1 strain (AID 149);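 further: 0% = growth of vehicle-treated wt1 cultures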
Settings: S. cerevisiae wt1 strain (SPY 50644) growth inhibition, stronger effect = higher value
Experimental: Growth inhibition of yeast strains with defined genetic alterations is measured as a screen for potential anti-cancer activity. Selected strains with alterations in DNA damage repair or cell cycle control were exposed to compounds and growth inhibition was measured relative to vehicle treated controls. The strain used in this assay is wt1

| SMILES | growth inhibition (at 1.2 µM) [%] | growth inhibition (at 3.7 µM) [%] | growth inhibition (at 11.0 µM) [%] | growth inhibition (at 33.0 µM) | growth inhibition (at 100.0 µM) |
| --- | --- | --- | --- | --- | --- |
| Cc1ccc(S(=O)(=O)NC(=O)NC2=NC(C)(C)N(c3ccc(Cl)c(Cl)c3)C(N)=N2)cc1 | -2 | 1 | -1 | -1% | -3% |
| c1ccc2c(c1)c1ncccc1c1nccnc21 | -2 | 4 | 11 | 12% | 19% |
| FC(F)(F)c1cc(NC(=S)N2c3ccccc3-n3cccc3C2c2cccnc2)cc(C(F)(F)F)c1 (stereo not given) | 2 | -5 | -4 | -6% | -9% |
| Cn1c(N)nc(-c2ccc(Cl)cc2)c1SSc1c(-c2ccc(Cl)cc2)nc(N)n1C | 2 | 4 | 16 | 44% | 94% (active) |
| O=C(Nc1ccc(Cl)cc1)OCC#CCCl | -1 | 1 | 12 | 10% | 9% |
| CSC1=NNC(SC)=NN1 | -7 | -9 | -6 | 51% | 99% (active) |
| C=C(CN(C)C)C(=O)c1cc(C)ccc1C | 8 | 23 | 56 | 98% (active) | 99% (active) |
| O=CC=C(c1ccccc1)c1ccccc1 | -3 | 3 | -4 | 10% | 98% (active) |
